Laboratory results published in PubChem BioAssay (NCATS).
Where “and” joins values, the source holds several entries; their conditions need not be identical. Equal values may be shown once. Records with an inconclusive call do not appear. Entries that show only a call come without a potency. Calls of active or inactive are those of the source. Unless noted, calls follow the shape of the dose curve; as a rule, active = well fitted curve in the direction sought with a large enough effect; inconclusive = small, poorly fitted or top-dose-only effect, or another doubt; inactive = no such curve, though single readings can be large; an effect the other way counts as inactive or inconclusive.

What was measured:
[1] = Cell Viability - LYMP2-001 (AID 921);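 also: cells exposed to compound for 24 h at 37 °C; nearly all actives have a fitted effect of over 70% in size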
Method in brief: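 CellTiter-Glo luminescence (intracellular ATP) after 24 hr compound exposure at 37 C, 2500 lymphoblastoid cells/well in complete medium. AC50 fitted with standard Hill equation; tetraoctylammonium bromide positive control.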

[2] = Cell Viability - LYMP2-021 (AID 974);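 also: compound exposure lasts 24 hours at 37 °C; nearly all actives have a fitted effect of over 55% in size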
Method in brief: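 Concentration-response cytotoxicity in a human lymphoblastoid line: 24 hr treatment at 37 C in complete culture medium, tetraoctylammonium bromide as positive control, luminescent ATP quantitation as viability measure.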

[3] = Cell Viability - LYMP2-010 (AID 981);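 also: cells exposed to compound for 24 hours at 37 °C; nearly all actives have a fitted effect of over 55% in size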
Method in brief: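 Acute toxicity is scored as a concentration-dependent loss of cellular ATP in human lymphoblastoid cells after 24 hr compound exposure in complete medium. Tetraoctylammonium bromide is the positive control.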

[4] = Cell Viability - LYMP2-012 (AID 982);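 also: cellular ATP by luciferase luminescence where a drop means cytotoxicity; cells exposed to compound for one day before reading; nearly all actives have a fitted effect of over 55% in size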
[5] = Cell Viability - LYMP2-016 (AID 984);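 also: cells exposed to compound for 24 hours at 37 °C; nearly all actives have a fitted effect of over 55% in size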
Method in brief: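 qHTS, 1536-well: 2500 LYMP2-016 cells/well, 5 hr 37 C, compound added, 24 hr 37 C, CellTiter-Glo 30 min RT, luminescence. Tetraoctylammonium bromide positive control. AC50 via Hill fit.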

[6] = Cell Viability - LYMP2-018 (AID 985); also: nearly all actives have a fitted effect of over 50% in size
Method in brief: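 Acute cytotoxicity is scored as a concentration-dependent drop in intracellular ATP after 24 hr exposure of the lymphoblastoid line in complete culture medium, measured by luciferase luminescence. Potency is expressed as AC50 from Hill modelling.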

[7] = Cell Viability - LYMP2-020 (AID 986)
Method in brief: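 Acute cytotoxicity in a human lymphoblastoid line is scored as a concentration-dependent fall in cellular ATP after 24 hr at 37 C in complete medium. The positive control is tetraoctylammonium bromide, and potency is given as Hill-fit AC50.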

[8] = Cell Viability - LYMP2-022 (AID 987); also: nearly all actives have a fitted effect of over 55% in size
Method in brief: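 Acute toxicity in a human lymphoblastoid line is scored as decreased intracellular ATP after 24 hr compound treatment at 37 C. ATP is measured by CellTiter-Glo luminescence; curves are fitted with the Hill equation to give AC50.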

[9] = Cell Viability - LYMP2-024 (AID 988); also: nearly all actives have a fitted effect of over 60% in size
Method in brief: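 Acute toxicity is measured as concentration-dependent loss of intracellular ATP in a human lymphoblastoid line treated 24 hours at 37 C. Luciferase luminescence quantifies ATP; AC50 values come from standard Hill-equation modelling.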

[10] = Cell Viability - LYMP2-026 (AID 989);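 also: cells exposed to compound for 24 h at 37 °C; nearly all actives have a fitted effect of over 50% in size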
Method in brief: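 Concentration-dependent loss of intracellular ATP in human lymphoblastoid cells after 24 hr at 37 C, quantified by luciferase luminescence. AC50 derived from standard Hill equation.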

[11] = target: Thyroid hormone receptor beta (Homo sapiens) (UniProt P10828); assay: qHTS assay for small molecule antagonists of thyroid hormone receptor beta signaling (AID 588547; active = well fitted inhibition curve with a large enough effect in the signal ratio, with a control signal flat, not every such curve was filed as active; the % refers to the signal ratio;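 also: cells stimulated with 0.4 nM T3 agonist during compound exposure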); conditions: TR-UAS-bla HEK293, beta-lactamase ratio, antagonist mode, 18 h
Thyroid hormone receptor beta (Homo sapiens), sequence (P10828 whole entry, looked up): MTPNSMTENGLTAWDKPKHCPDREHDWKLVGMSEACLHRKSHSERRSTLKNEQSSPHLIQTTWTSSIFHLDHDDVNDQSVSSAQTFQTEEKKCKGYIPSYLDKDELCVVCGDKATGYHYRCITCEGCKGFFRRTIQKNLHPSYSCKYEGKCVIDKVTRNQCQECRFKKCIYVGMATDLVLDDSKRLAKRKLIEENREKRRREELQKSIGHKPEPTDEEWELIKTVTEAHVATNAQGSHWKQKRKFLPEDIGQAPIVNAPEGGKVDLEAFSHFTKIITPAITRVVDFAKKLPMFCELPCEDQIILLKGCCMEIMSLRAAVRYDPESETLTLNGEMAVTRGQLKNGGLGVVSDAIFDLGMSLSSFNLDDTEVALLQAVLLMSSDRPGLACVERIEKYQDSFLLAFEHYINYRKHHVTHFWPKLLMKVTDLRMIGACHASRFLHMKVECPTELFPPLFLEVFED
Method in brief: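 TR-UAS-bla GripTite HEK293 cells in 2% charcoal/dextran FBS medium; compounds 0.59 nM to 92 uM with T3 at 0.4nM final, 18 h at 37 C. Beta-lactamase read by CCF4 fluorescence (460/530 nm); Hill fits gave IC50 and efficacy.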

[12] = qHTS assay for small molecule disruptors of the mitochondrial membrane potential - 5 hr assay (AID 651755; calls by dose curve; also: nearly all actives have a fitted effect of over 40% in size)
Method in brief: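 HepG2 cells (2,000/well), attached overnight, exposed to compound 5 hr at 37C, then Mito-MPS dye 30 min. Fluorescence read for monomers (490/535 nm) and aggregates (540/590 nm).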

[13] = Cell Viability - Jurkat (AID 426;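 active = dose-dependent loss of cell ATP signal giving a full or clear fitted curve, ranked by lower potency value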;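 also: potency is read from the fitted curve at half-maximal effect; cells exposed to compound for 40 hours at 37 °C before ATP read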); conditions: qHTS
Method in brief: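 Seed 5000 Jurkat E6-1 cells/well; add compound; incubate 40 hr at 37 °C; add CellTiter-Glo; wait 20 min at room temperature; read luminescence. Fit concentration-response with Hill equation for AC50.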

[14] = Cell Viability - Hek293 (AID 427;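 active = compounds whose dose-response curve shows a full or clear partial loss of cell viability, called from curve shape rather than a numeric limit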;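 also: potency is read from the fitted curve at half-maximal effect; cells exposed to compound for 40 hours at 37 °C before reading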); conditions: qHTS
Method in brief: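 qHTS, human embryonic kidney (adenovirus-transformed) cells; 40 hr cpd, 37 °C; CellTiter-Glo ATP luminescence. Norm: DMSO = 0, 100 uM tamoxifen = 100% inhibition. Hill-fit AC50.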

[15] = Cell Viability - NIH 3T3 (AID 541); conditions: NIH 3T3 cell viability, qHTS; activity change, negative = cytotoxicity: at 92.2 µM (top of the series);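 also: cells exposed to compound for 40 hours; nearly all actives have a fitted effect of over 25% in size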
Method in brief: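 AC50 values reflect concentration-dependent loss of intracellular ATP in NIH 3T3 cells after 40 hr treatment in complete culture medium, quantified by luciferase-based luminescence.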

[16] = Cellular Toxicity (caspase-3) NIH 3T3 (AID 666);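 also: caspase signal read after 16 h compound exposure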
Method in brief: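 Concentration-response qHTS in NIH 3T3 mouse fibroblasts scores caspase-3/7 activation as rising luminescence after 16 hr compound exposure. Signals are scaled between DMSO-only and 100 uM tamoxifen.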

[17] = qHTS Assay for Identification of Small Molecule Inducers of Hypoxia Response (AID 2120; active = well fitted curve in the direction sought with a large enough effect in the signal ratio, with a control signal flat, not every such curve was filed as active; the % refers to the signal ratio)
Method in brief: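 Induction of beta-lactamase reporter activity was measured in CellSensor HRE-bla ME-180 cells after 17 h compound treatment at 37 degrees C, using CCF4 substrate and the 460nm/530nm emission ratio to derive AC50 values.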

[18] = qHTS assay for small molecule agonists of retinoid X receptor alpha signaling (AID 588544; calls by dose curve); conditions: HEK293T RXRa-UAS-bla, beta-lactamase reporter, 18 h; 530 nm emission
[19] = target: Retinoic acid receptor RXR-alpha (Homo sapiens) (UniProt P19793); assay: as above
Retinoic acid receptor RXR-alpha (Homo sapiens), sequence (P19793 whole entry, looked up): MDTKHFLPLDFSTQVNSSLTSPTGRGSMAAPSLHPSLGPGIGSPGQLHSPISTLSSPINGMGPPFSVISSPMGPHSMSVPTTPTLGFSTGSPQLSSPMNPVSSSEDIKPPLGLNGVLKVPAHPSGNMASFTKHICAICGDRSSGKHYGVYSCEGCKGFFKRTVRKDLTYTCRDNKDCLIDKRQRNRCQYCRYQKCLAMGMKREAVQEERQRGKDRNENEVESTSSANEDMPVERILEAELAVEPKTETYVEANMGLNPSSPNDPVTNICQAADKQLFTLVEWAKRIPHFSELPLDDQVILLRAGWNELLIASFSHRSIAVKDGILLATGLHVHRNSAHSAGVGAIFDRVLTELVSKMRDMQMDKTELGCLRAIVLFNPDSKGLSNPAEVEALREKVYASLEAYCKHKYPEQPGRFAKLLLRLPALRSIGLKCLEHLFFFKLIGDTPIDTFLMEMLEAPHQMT

[20] = target: Tumor necrosis factor (Homo sapiens) (UniProt P01375); assay: qHTS assay to identify small molecules that stimulate Tumor Necrosis Factor-alpha (TNF-alpha) secretion (AID 651757; active = well fitted curve in the direction sought with a large enough effect in the signal ratio; the % refers to the signal ratio)
Tumor necrosis factor (Homo sapiens), sequence (P01375 whole entry, looked up): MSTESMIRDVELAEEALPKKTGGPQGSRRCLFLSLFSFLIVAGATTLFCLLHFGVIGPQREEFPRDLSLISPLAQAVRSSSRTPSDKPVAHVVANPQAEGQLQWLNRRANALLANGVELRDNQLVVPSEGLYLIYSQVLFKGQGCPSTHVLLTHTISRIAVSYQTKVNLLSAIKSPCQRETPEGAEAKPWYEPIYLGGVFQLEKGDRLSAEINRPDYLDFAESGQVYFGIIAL
Method in brief: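 Secreted TNF-alpha from compound-treated THP-1 cells (17 hrs, 37 C) was quantified with a homogeneous time-resolved fluorescence antibody assay.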

SMILES	Potency [1]	Potency [2]	Potency [3]	Potency [4]	Potency [5]	Potency [6]	Potency [7]	Potency [8]	Potency [9]	Potency [10]	activity change % (negative = inhibition) [11]	Potency [12]	Potency [13]	Potency [14]	activity change, negative = cytotoxicity [15]	outcome [16]	outcome [17]	max response [18]	Potency [19]	outcome [20]
COC1=CC(=O)O[C@@H](/C=C/c2ccc3c(c2)OCO3)C1	inactive	inactive	inactive	inactive	inactive	inactive	inactive	inactive	inactive	inactive	4.69% (inactive)	inactive	–	–	–	–	–	–	–	–
O=C=NC1CCCCC1	inactive	inactive	inactive	inactive	inactive	inactive	inactive	inactive	inactive	inactive	-8.25% (inactive) and 2.05% (inactive)	inactive	> 92 µM (inactive)	> 92 µM (inactive)	-1.14% (inactive) and -2.08% (inactive)	inactive	inactive	-3.28% and -9.66%	inactive	inactive
Nc1c(Cl)c(Cl)nc(C(=O)O)c1Cl	inactive	inactive	inactive	inactive	inactive	inactive	inactive	inactive	inactive	inactive	-17.9% (inactive) and -15% (inactive) and -2.55% (inactive)	inactive	> 92 µM (inactive)	> 92 µM (inactive)	-10.1% (inactive)	inactive	inactive	27.1%	inactive	inactive
Brc1ccccc1	inactive	inactive	inactive	inactive	inactive	inactive	inactive	inactive	inactive	inactive	-13.6% (inactive) and -17.2% (inactive)	inactive	> 92 µM (inactive)	> 92 µM (inactive)	-8.92% (inactive)	inactive	inactive	-12.9% and -10.7%	inactive	inactive
C[N+](C)(C)Cc1ccccc1	inactive	inactive	inactive	inactive	inactive	inactive	inactive	inactive	inactive	inactive	-5.57% (inactive) and -5.51% (inactive)	inactive	> 92 µM (inactive)	> 92 µM (inactive)	-12.6% (inactive)	inactive	inactive	3.34% and -11.4%	inactive	inactive
C=CC(C)=O	inactive	inactive	inactive	inactive	inactive	inactive	inactive	inactive	inactive	inactive	–	inactive	> 92 µM (inactive)	> 92 µM (inactive)	-2.38% (inactive)	inactive	inactive	-8.63%	inactive	inactive
N#CCCCl	inactive	inactive	inactive	inactive	inactive	inactive	inactive	inactive	inactive	inactive	-2.7% (inactive) and 7.92% (inactive)	inactive	> 92 µM (inactive)	> 92 µM (inactive)	-5.02% (inactive) and -15.1% (inactive)	inactive	inactive	5.05% and -2.32%	inactive	inactive
ClCBr	–	–	–	–	–	inactive	–	inactive	inactive	inactive	5.81% (inactive)	inactive	> 92 µM (inactive)	> 92 µM (inactive)	-20.5% (inactive)	inactive	inactive	-17.3%	inactive	inactive
C=C(C)C(=O)OCC1CO1 (stereo not given)	inactive	inactive	inactive	inactive	inactive	inactive	inactive	inactive	inactive	inactive	6.72% (inactive)	inactive	> 92 µM (inactive)	> 92 µM (inactive)	-17.7% (inactive)	inactive	inactive	-10.2%	inactive	inactive
Clc1nc(Cl)nc(Cl)n1	inactive	inactive	inactive	inactive	inactive	inactive	inactive	inactive	inactive	inactive	-1.04% (inactive)	inactive	> 92 µM (inactive)	> 92 µM (inactive)	-8.17% (inactive)	inactive	inactive	5.45% and -4.64%	inactive	inactive
